Only some compounds are listed: those with a hit (about 0.98% of all), similar ones and a draw of the others.
Mtb UGM inh – inhibitors of M. tuberculosis UDP-galactopyranose mutase; P9WIQ1; purified UGM, fluorescence polarization probe displacement; inhibition, % at 10 µM; 0.06% of 320,000 active; AID 504406; in the data active means inhibition above about 10%, passing the limit was not always enough; inconclusive means no clear call, values can overlap the other calls
FadD28 binding – inhibitors of Mycobacterium tuberculosis FadD28 bisubstrate binding; 0.22% of 360,000 active; inhibition, % at 12.5 µM; FadD28 bisubstrate probe binding, fluorescence polarization; in the data active means inhibition above about 8.5%, passing the limit was not always enough; inconclusive means no clear call, values can overlap the other calls
Rv3671c protease – inhibits the M. tuberculosis serine protease Rv3671c. 0.048% of 320,000 active. P9WHR9. inhibition, % at 5.96 µM; in the data active means inhibition above about 38%;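 further: extracellular domain of Rv3671c used as enzyme; 0% = enzyme with DMSO and 100% = no enzyme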
Target sequence (P9WHR9 whole entry, looked up, the tested form may be a part): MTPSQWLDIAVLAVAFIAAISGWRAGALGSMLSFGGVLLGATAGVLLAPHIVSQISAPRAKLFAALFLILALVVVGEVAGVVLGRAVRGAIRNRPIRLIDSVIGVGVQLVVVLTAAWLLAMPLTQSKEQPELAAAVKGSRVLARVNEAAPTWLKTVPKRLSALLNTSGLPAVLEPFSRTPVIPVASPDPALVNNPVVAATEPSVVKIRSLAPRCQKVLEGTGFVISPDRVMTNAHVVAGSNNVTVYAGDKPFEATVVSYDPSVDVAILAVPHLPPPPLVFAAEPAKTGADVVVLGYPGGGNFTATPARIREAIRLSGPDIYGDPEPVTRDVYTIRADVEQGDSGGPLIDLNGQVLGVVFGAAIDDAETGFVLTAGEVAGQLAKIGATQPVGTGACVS
Mtb bLac sens – beta-lactam sensitization of Mtb H37Rv; M. tuberculosis H37Rv growth with meropenem, percent inhibition; inhibition, % at 25 µM; 0.27% of 330,000 active; AID 434955; call rule not given here;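 further: growth measured after seven days incubation then overnight dye step; 0% = bacteria only wells and 100% = bacteria with antibiotic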
Y pestis TopoI – blocks Yersinia pestis topoisomerase I activity; Y. pestis Topo-I cleavage product accumulation, plate reader; activity, % at 10 µM; 0.064% of 360,000 active; in the data active means activity above about 50%, passing the limit was not always enough; inconclusive means no clear call, values can overlap the other calls
PfHsp40 yeast – compounds rescuing yeast from Plasmodium falciparum HSP40 toxicity; S. cerevisiae expressing PfHsp40, growth rescue, ATP luminescence; growth rescue, % at 12.5 µM; 0.68% of 340,000 active; in the data active means growth rescue above about 28%, passing the limit was not always enough; inconclusive means no clear call, values can overlap the other calls;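 further: yeast W303a lacking pdr1 and pdr3 grown in galactose medium; growth measured after three days at 30 °C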
The depositor's hits bear a star; ? = inconclusive; . = no result given.

SMILES	Mtb UGM inh	FadD28 binding	Rv3671c protease	Mtb bLac sens	Y pestis TopoI	PfHsp40 yeast
CC(=O)Nc1ccc(S(=O)(=O)Nc2nc3ccccc3nc2Nc2ccc(C(=O)O)c(O)c2)cc1	3.1	25.5*	-5.9	-3.3	-4.6	3.1
Cn1cccc1-c1cc(C(=O)N/N=C/c2cc(Br)ccc2O)[nH]n1	0.9	-6.5	4.0	3.7	-9.9	124.6*
COc1cc(C(=O)Nc2ccc(Br)cc2C(=O)c2ccccc2)cc(OC)c1OC	0.0	-0.8	0.0	-0.9	2.4	81.4*
COc1ccc(-c2oc3ccccc3c2C#CC(C)(C)O)cc1	-2.5	-3.7	-8.9	74.7	4.2	38.4*
CCc1ccccc1N(C(=O)c1cccs1)C1C=CS(=O)(=O)C1 (configuration not stated)	-1.7	-0.7	8.6	-1.3	10.3	33.6*
COCCCN1C(=O)C(CC(=O)NCc2cccs2)CC(C(=O)N(C)C)=C1C (configuration not stated)	.	-2.6	.	.	-0.1	.
N#C/C(=C(/O)CSc1ccccc1C(=O)O)c1nc2ccccc2s1	14.5*	1.5	0.2	-2.1	1.2	0.4
CCOC(=O)c1c2c(n(-c3ccc(OC)cc3)c1C)C(=O)C(=O)c1ccccc1-2	.	-0.6	.	.	4.6	85.3*
NNC(=S)NC1CC2CC1C1C=CCC21 (configuration not stated)	1.4	0.7	2.3	.	-4.2	-1.1
Oc1ccc(CN2CCCc3ccccc32)c2cccnc12	-2.7	-6.2	5.1	73.3	-12.5	38.2*
CC(c1ccon1)N(C)Cc1cn(C)nc1-c1cccc(Cl)c1 (configuration not stated)	-3.9	-2.1	-10.9	-17.6	-2.0	78.9*
Cc1cc(NC(=O)c2c(F)cccc2Cl)n(-c2nc3ccccc3[nH]2)n1	-0.6	-22.1	-32.5	-3.8	-17.2	112.9*
S=c1[nH]ncn1/N=C/c1ccco1	.	-0.2	.	.	2.8	.
CNc1cncc(-c2cccnc2)n1	.	0.5	.	.	5.8	.
CN1CCN(CCCN2c3ccccc3Sc3ccc(Cl)cc32)CC1	4.4	8.2*	6.9	100.3	-8.4	0.2
Cc1ccc(N=Cc2cc(Cc3ccccc3Cl)cc([N+](=O)[O-])c2O)c(O)c1	5.0	2.0	1.1	96.7	-7.5	82.6*
O=C(NCCSCc1ccc(Cl)cc1Cl)c1ccc(CN2CCOCC2)cc1	0.9	43.1*	-2.6	-1.8	35.9	1.2
COc1cc(/C=C2\CCCc3c2nc2ccccc2c3C(=O)O)cc(Br)c1O	-2.8	12.3*	9.5	2.9	1.2	-0.6
O=C(NCCN1CCOCC1)C(=O)NCC1OCCN1S(=O)(=O)c1ccc(Cl)cc1 (configuration not stated)	.	-2.8	.	.	-0.7	.
OCCN1CCN(c2nccn3ccnc23)CC1	.	-3.6	.	.	-0.1	.
CCSc1ccc2c(c1)N(CCCN1CCN(C)CC1)c1ccccc1S2	-3.1	-2.2	5.4	100.3	-5.4	-1.0
CC(C)(C)c1cc(CCC(=O)NNC(=S)NC(=O)c2ccccc2)cc(C(C)(C)C)c1O	-1.6	-2.4	10.5	13.5	4.1	507.5*
Cc1ccc(N=Nc2c(C)[nH]n(C(N)=S)c2=O)cc1C	1.8	-1.9	11.0	96.0	-0.5	-0.8
Cc1nc2ccccc2n1CCC(=O)O	0.3	-2.0	1.1	-12.8	8.8	0.9
NC1=NC[C@@H](Cc2ccc(O)cc2)N1CCC12CC3CC(CC(C3)C1)C2	-0.4	-2.7	-7.2	-2.1	22.5	47.7*
C(=N\Nc1nc2ccccc2[nH]1)/c1ccccc1	-2.8	-1.9	8.8	42.2	-3.5	-1.5
Cc1ccc(-n2c(C)cc(C(=O)Cn3nc(C(=O)O)c4ccccc4c3=O)c2C)cc1	-0.4	-3.9	-24.1	3.5	79.3*	-0.3
COc1ccc(C(=O)N2CCN(c3ccc([N+](=O)[O-])c(NCCc4ccc(OC)c(OC)c4)c3)CC2)cc1	0.6	1.0	4.4	?	37.2	0.3
CCCCn1nnnc1SCC(=O)c1ccc(C)c(C)c1	0.7	-4.9	2.5	-5.1	52.1*	1.4
O=C(Cn1cc(C(=O)C(F)(F)F)c2ccccc21)N1CCOCC1	1.5	-0.2	7.4	5.2	4.4	47.9*

Screens as filed in PubChem BioAssay.
